The source of these data is PubChem BioAssay AID463173 (ICCB-Longwood Screening Facility, Harvard Medical School, 2010).

About 1,700 (3.3%) of roughly 52,000 compounds were called active. The entries come from a sample that favours actives as a whole. Unmarked numbers belong to inactive results. Rule as the data show it: active = survival mostly below about 52% (no sharp cut-off); inactive = mostly above about 56%.

The subject of this experiment is Wild type. As to the kind of experiment: growth inhibition of S. aureus wild type versus tarO mutant, primary screen, teichoic acid synthesis inhibitors, RN4220, OD600 (AID 463173). Conditions: S. aureus RN4220 wild type/DeltatarO growth, OD600, 18 h, hits give low values, screened at 18.75 µg/mL (by protocol).
Regarding `CCOc1ccc(-c2nc(SCC(=O)NC3CCCC3)c(-c3ccccc3)[nH]2)cc1OC`, the survival is 73%.
To `COc1ccc(NC(=O)Cn2c(=O)oc3cc(S(=O)(=O)N4CCCC4)ccc32)cc1OC` belongs 79%.
To `CCc1ccccc1NC(=O)[C@@H](c1ccccc1)N1Cc2ccccc2C1=O` belongs 22%; to `CC1=C(C#N)c2nc(N)c(C#N)c(C)c2/C1=C\c1cccnc1`, 83%; to `Cn1c(-c2ccc(NC(=O)c3ccccc3)cc2)n[nH]c1=S`, 113%.
The result for `COc1ccc(Nc2oc(/C=C/c3ccccc3OC)nc2C#N)cc1` reads 86%; that for `COc1cccc(C2C(C(=O)Nc3ccc(Cl)cc3)=C(C)Nc3c(C(=O)Nc4ccccc4)cnn32)c1OC` (configuration not stated), 93%.
`CCOc1ccccc1N1CC(c2nc3ccccc3n2CCCOc2ccccc2)CC1=O` (configuration not stated): the survival is 58%.
The result for `O=C(Cn1c(=O)nc(-c2ccccc2)c2ccccc21)NCc1ccccc1Cl` reads 73%; that for `Cc1c(-c2nnc(SCC(=O)Nc3ccc(Br)cc3)o2)nnn1-c1ccc(F)cc1`, 80%; that for `CC1CCN(C(=O)c2cc(-c3cccc(Cl)c3)on2)CC1`, -15% (active).
The result for `Nc1ccc2nc(SCCOc3ccccc3)sc2c1` reads 108%.
To `CCOC(=O)CC(=O)CSc1nc2ccccc2c(=O)n1CCc1ccc(S(N)(=O)=O)cc1` belongs 71%; to `CN(C)S(=O)(=O)c1ccc2c(c1)N(CC(=O)Nc1ccc(OC(F)(F)F)cc1)C(=O)CS2`, 71%; to `O=S(=O)(c1ccccc1)c1nc(-c2ccccc2F)oc1N1CCOCC1`, 77%.
Consider `O=C(c1cnc2c(c1)COc1ccccc1-2)c1ccccc1O`, for which the survival was 5% (active).
To `CCOC(=O)c1cnc2ccc(C)cc2c1Nc1ccc(OCc2ccccc2Cl)cc1` belongs 4% (active).
For `CC(C)S(=O)(=O)c1oc(-c2ccc(F)cc2)nc1S(=O)(=O)c1ccc(F)cc1`, the survival is 26%.
The result for `Cc1ccc2nc(/C(C#N)=C/c3ccccc3F)[nH]c2c1` reads 46%; that for `O=S(=O)(NCCSc1nnnn1-c1ccccc1)c1ccc(F)cc1`, 76%.
To `Cc1ccccc1Nc1c(-c2ccc(O)cc2)nc2c(C)cccn12` belongs 68%; to `CCOC(=O)c1cc(S(=O)(=O)N2CCN(c3cccc(C)c3C)CC2)[nH]n1`, 72%.
The result for `Cc1cccc(C(=O)Nc2ccc(N3CCN(c4ccc(F)cc4)CC3)c(C(=O)O)c2)c1` reads 63%.
In the case of `CCC(Oc1ccc(F)cc1)C(=O)Nc1cc(-c2ccc(C)cc2)no1` (configuration not stated), the survival is 64%.
The result for `COc1ccc(-c2nc(CNC(=O)Nc3ccccc3)c(C)o2)cc1` reads 84%; that for `COC(=O)c1ccc(C2c3c(-c4ccc(Br)cc4)n[nH]c3C(=O)N2c2ccc(Cl)cc2)cc1` (configuration not stated), 75%; that for `CCOc1cc(CNCCSc2nnnn2C)ccc1OCc1ccc(Cl)cc1Cl`, -5% (active).
To `CCc1nn2c(-c3ccccc3OC)ccnc2c1-c1ccc(F)cc1` belongs -11% (active); to `COc1ccc(Nc2ncnc3c2nc2n3CCCC2)cc1Cl`, 59%.
In the case of `Cc1ccc(CNc2cc(C)nc3nc(-c4ccc(C)cc4)nn23)cc1`, the survival is 66%.
The result for `O=C(COc1ccccc1)OCc1cc(=O)n2nc(-c3cccs3)sc2n1` reads 75%.
Take `Cc1ccccc1-c1noc(CSc2nc(-c3ccc(F)cc3)cc(=O)[nH]2)n1`: the survival is 10% (active).
Regarding `COc1ccc(CNS(=O)(=O)c2ccc(F)c(C(=O)Nc3c(C)cc(C)cc3C)c2)cc1`, the survival was 80%.
The result for `O=C(COc1ccc(Cl)cc1)Nc1nnc(S(=O)(=O)N2CCc3ccccc32)s1` reads 12% (active); that for `CCOC(=O)CSc1nc2c([nH]c3ccccc32)c(=O)n1-c1ccc(OCC)cc1`, 80%.
To `Cc1cc(C)cc(OC(=O)c2cc(-c3ccc4c(c3)OCCO4)on2)c1` belongs -7% (active); to `Cc1nc2ccn(Cc3cccs3)c(=O)c2cc1C(=O)Nc1ccccc1`, 91%; to `CCc1ccccc1NC(=O)CN1C(=O)C2CCCN2c2ccc(S(=O)(=O)N(CC)CC)cc21` (configuration not stated), 81%.
To `Cc1ccc(C(=O)Nc2ccc(-c3nc4ccccc4s3)cc2C)cc1C` belongs 73%; to `CCC(=O)N1CCc2cc(S(=O)(=O)NCCC(=O)Nc3ccc(CC)cc3)ccc21`, 73%.
For `Cn1c(Cc2cccs2)nnc1SCC(=O)N1CCCc2ccccc21`, the survival is 109%.
The result for `CCOC(=O)c1ccc(N2C(=O)c3n[nH]c(-c4ccco4)c3C2c2ccc(F)cc2)cc1` (configuration not stated) reads 9% (active).
For `COC(=O)C1CCN(S(=O)(=O)c2ccc(OC)cc2)CC1`, the survival is 102%.
`CCc1ccc(C2=C(C)C(N3CCC(C(=O)NCc4ccccc4)CC3)=NS2(=O)=O)cc1`: the survival was 67%.
To `CCOc1ccc(-n2c(=O)c3c(C)c(C(=O)N(C)C)sc3n(CC(=O)Nc3c(C)cc(C)cc3C)c2=O)cc1` belongs 68%; to `Cc1sc2nc(CN(CCc3ccccc3)C(=O)c3ccco3)[nH]c(=O)c2c1C`, 100%; to `CC(C)(C)c1ccc(C(=O)NC2(C(F)(F)F)NC(=O)N(CCc3ccccc3)C2=O)cc1` (configuration not stated), 43%.
Regarding `COc1ccc(OC)c(NC(=O)CSc2ccnc(=O)[nH]2)c1`, the survival is 80%.
The result for `COc1cccc(/C=C/c2nc(C#N)c(N3CCCCC3)o2)c1` reads 67%; that for `COc1cccc(N2CCN(C(=O)CN3CCSc4ccc(S(=O)(=O)N(C)C)cc43)CC2)c1`, 72%; that for `Cc1oc2ccc(O)c(CN(C)Cc3ccccc3)c2c1C(=O)Nc1cccc(C(F)(F)F)c1`, 10% (active).
The result for `Cc1ccc(NC(=O)CSc2nc3nc(C)c(Cc4ccccc4)c(C)n3n2)cc1` reads 47%; that for `Cc1ccc(NC(c2cccc(Cl)c2)c2nnc(-c3ccccc3)o2)cc1F` (configuration not stated), 90%; that for `CCOc1ccc(C2CC(=O)Nc3c2c(=O)[nH]c2ncnn32)cc1` (configuration not stated), 68%.
`Cc1cc2c(cc1C)-n1c(-c3ccccc3)c3c(=O)n(C)c(=O)n(C)c3c1C(c1ccco1)N2` (configuration not stated): the survival was 88%.
The result for `Cc1ccc2c(c1)C(C)(c1ccccc1)CC(C)(C)N2C(=O)c1ccc(F)cc1` (configuration not stated) reads -2% (active); that for `CCOC(=O)c1ccc(NC(=O)CCn2ccc(C)n2)cc1`, 110%; that for `CCOC(=O)c1c(C)oc2nc(C)nc(N3CCN(c4ccccc4)CC3)c12`, 68%.
To `Cc1ccc(NC(=O)N2CCN(c3cc(-c4noc(C)n4)ccc3C)CC2)c(F)c1` belongs -6% (active).
To `O=S(=O)(Nc1nc2n(n1)C(c1ccc(F)cc1)C=C(c1ccccc1)N2)c1ccc(Cl)cc1` (configuration not stated) belongs 14% (active); to `CN(C)c1ccc(/C=C(\C#N)c2nc(-c3ccc(Cl)c(Cl)c3)cs2)cc1`, 89%; to `CC(C)Nc1nc2c(-c3cccc(Br)c3)nnn2c2ccccc12`, 74%.
In the case of `Cc1cc(C)cc(NC(=O)N2CCN(c3cc(-c4noc(C)n4)ccc3C)CC2)c1`, the survival is 76%.
To `CN(C(=O)C1CCN(c2ncnc3c2nc2n3CCCCC2)CC1)c1ccccc1F` belongs 60%; to `CC(=O)c1ccc(NC(=O)C2CCC(CNS(=O)(=O)c3cccs3)CC2)cc1` (configuration not stated), 60%.
The result for `CCN(C(=O)C1CCC(CNS(=O)(=O)c2cccc3nsnc23)CC1)c1ccccc1` (configuration not stated) reads 76%; that for `CCn1cc2nc(SCc3ccc(F)cc3)n(CCc3ccccc3)c(=O)c2n1`, 77%; that for `Cc1cccc(Cn2c(CNS(=O)(=O)c3ccc(C(C)C)cc3)nc3cccnc32)c1`, 78%.
To `CCCCc1nn2c(=O)cc(COC(=O)c3cccc(NC(=O)c4cccc(Cl)c4)c3)nc2s1` belongs 85%.
`O=C(NCc1cccs1)c1nn(-c2ccccc2Cl)nc1CO`: the survival was 116%.
The result for `NC(=O)c1c(NC(=O)c2noc3c2CCCC3)sc2c1CCCC2` reads 73%; that for `Cc1nn(C(=O)c2ccccc2F)c(C)c1S(=O)(=O)N1CCOCC1`, 66%; that for `COc1ccc(CCN(Cc2nc3ccccc3c(=O)[nH]2)C(=O)c2ccco2)cc1`, 81%.
To `CCOc1ccc(C2Nc3c(C)cccc3-c3cc(C)nn32)cc1` (configuration not stated) belongs -14% (active); to `CCOC(=O)CC(NC(=O)c1cc2c(=O)n3cccc(C)c3nc2s1)c1ccc(OCC(C)C)c(OC)c1` (configuration not stated), 77%; to `Cc1ccc(C(C)C)c(OCC(=O)Nc2cccc(NC(=O)c3ccco3)c2)c1`, 12% (active).
Turning to `COc1ccccc1OCCn1c(NC(=O)c2ccccc2Cl)nc2ccccc21`, the survival is -10% (active).
The result for `CCc1ccc(OCc2nc(-c3ccc(OC)c(OC)c3)no2)c(Br)c1` reads 38%.
To `CCNc1cc(N2CCN(C3CCCCC3)CC2)c2noc3c2c1C(=O)c1ccccc1-3` belongs 84%; to `CCOc1ccc(CNC(=O)c2cnc3sc(N(CC)CC)nn3c2=O)cc1`, 75%; to `Cc1cc(Cl)ccc1NS(=O)(=O)c1c(C(=O)N2CCCCCC2)c(C)n(C)c1C`, 77%.
For the molecule `Cc1ccc2nc(-c3ccccn3)c(Nc3ccc(F)cc3)n2c1`, the survival is 16% (active).
To `CCOC(=O)N1CCN(C(=O)CN(c2cccc(Cl)c2)S(=O)(=O)c2ccccc2)CC1` belongs 63%.
The result for `Cc1cccc(Nc2nc3nonc3nc2N/N=C\c2cccs2)c1C` reads 96%; that for `Cc1ccc(NC(=O)c2c(C)oc3ncn(CC(C)C)c(=O)c23)nc1`, 129%; that for `COc1cc(-c2noc(CSc3nc(-c4ccccc4)cc(=O)[nH]3)n2)cc(OC)c1OC`, 59%.
The result for `COc1cccc(C(=O)Nc2cc(-c3ccccc3)nn2-c2ccccc2)c1` reads 69%; that for `COc1cccc(CNC(=O)c2cc(S(=O)(=O)N3CCCCCC3)cn2C)c1`, 85%; that for `Cc1cc2nc(N(Cc3cccnc3)C(=O)c3ccc(Cl)s3)sc2cc1C`, 0% (active).
Take `Cc1ccccc1NC(=O)CSc1ncc2c(n1)-c1ccccc1N(C)S2(=O)=O`: the survival is 99%.
To `CC1CCN(C(=O)c2cccc(Cl)c2)CC1` belongs 112%; to `Cc1ccc(OCC(=O)Nc2cccc(OCc3cc(=O)n4cccc(C)c4n3)c2)cc1C`, 124%.
